# Results published in PubChem BioAssay (NCI).
# The panel holds about 83,000 compounds, 20% with a hit somewhere; the sample as a whole holds those more often.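 The endpoint reported here, percent growth, reads 100 for growth as untreated, 0 for no net growth and -100 for all cells dead.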 A number with no mark means an inactive call. Activity calls are given as the source filed them. How the source made its calls: active means growth percent below 10; inactive means the rest.
# Legend:
# Assay in all cases: NCI-60 one-dose screen, 48 h (100 = growth as untreated, 0 = no growth, -100 = all killed)
# Settings in all cases: 10 µM unless noted
# DU-145 prostate = tested on: DU-145 prostate
# K-562 leukemia = tested on: K-562 leukemia
# MALME-3M melanoma = tested on: MALME-3M melanoma
# MDA-MB-231 breast = tested on: MDA-MB-231 breast
# RXF 393 renal = tested on: RXF 393 renal
# SF-268 CNS = tested on: SF-268 CNS
# SF-295 CNS = tested on: SF-295 CNS
# SF-539 CNS = tested on: SF-539 CNS
# UACC-257 melanoma = tested on: UACC-257 melanoma
# M14 melanoma = tested on: M14 melanoma
SMILES,growth (DU-145 prostate),growth (K-562 leukemia),growth (MALME-3M melanoma),growth (MDA-MB-231 breast),growth (RXF 393 renal),growth (SF-268 CNS),growth (SF-295 CNS),growth (SF-539 CNS),growth (UACC-257 melanoma),growth (M14 melanoma)
CCNc1nc(-c2ccc(Cl)c(OC)c2)c(-c2ccnc(NCCNS(=O)(=O)c3ccc(Cl)cc3)n2)s1,44.3%,18.3%,46.2%,0.973% (active),18.9%,37%,17.2%,38.3%,50.4%,29.7%
O=C(c1ccccc1)[C@@H](c1ccccc1)[C@]1(O)C(=O)Nc2ccccc21,103%,102%,98.2%,88.4%,98.6%,84.9%,95.8%,95.3%,96.8%,95.5%
O=C1OCC2=C1C(c1cccc(F)c1)c1cc3c(cc1N2CCO)CCC3 (stereo not given),2.44% (active),9.4% (active),50.9%,26.9%,32.3%,23.3%,-6.45% (active),-28.9% (active),90.1%,7.72% (active)
COc1ccc(NC(=O)CSc2oc(-c3ccccc3)nc2S(=O)(=O)c2ccc(Cl)cc2)c(OC)c1,83.1%,67.4%,57.6%,47.5%,16.3%,47.1%,53.6%,0.354% (active),40.7%,77.3%
CNC1=C(Br)C(=O)c2c(C(=O)OC)c(C)nc(C)c2C1=O,57.9%,64.4%,-26.6% (active),71.6%,63.5%,73.5%,78.3%,82.8%,56.1%,31.4%
CC(C)(C)CC(C)(C)Nc1c(-c2c(O)c3ccccc3oc2=O)nc2sccn12,113%,101%,94%,93%,103%,105%,98.8%,101%,81.4%,97.2%
Cc1cccc(CN(Nc2ccccc2)c2ccccc2)n1,107%,87.5%,89.8%,118%,96.3%,101%,118%,96.6%,98.7%,105%
CCN1C(=O)N(CC)C2C1NN=c1s/c(=C\c3ccccc3)c(=O)n12 (stereo not given),5.47% (active),8.79% (active),41.1%,2.86% (active),32%,54.8%,5.04% (active),-12.5% (active),45.8%,8.9% (active)
O=C(CNc1ncco1)Nc1ccc(S(=O)(=O)c2ccc(NC(=O)CNc3ncco3)cc2)cc1,115%,-6% (active),-38.8% (active),14.6%,-38.6% (active),99.1%,49.7%,-15.4% (active),10.3%,-28.8% (active)
O=C(NC1CCCCCC1)c1ccc2c(=O)n3c(nc2c1)CCCCC3,94.3%,89%,91.1%,100%,105%,110%,116%,89.2%,112%,110%
CC(C)C(=O)Nc1ncc(C(=O)NCCN(Cc2ccccc2)C(=O)c2ccc(S(=O)(=O)Nc3ccccc3)cc2)s1,109%,98.4%,111%,96.5%,95%,89.5%,100%,89.3%,105%,101%
CN(C)CCOc1ccc(/C(=C(/CCCCCCCCCC[P+](c2ccccc2)(c2ccccc2)c2ccccc2)c2ccccc2)c2ccccc2)cc1,-94.1% (active),-39.3% (active),-82.2% (active),-83.4% (active),-73.8% (active),-72.1% (active),-88.6% (active),-88.9% (active),-77.4% (active),-79.6% (active)
COc1cc2c(cc1-c1c(C)noc1C)ncc1nc(C3CCOCC3)n(C3CCC(OC(F)F)CC3)c12 (stereo not given),73.2%,47.6%,44.1%,36.2%,59%,64.9%,53.5%,56.6%,47.7%,54.6%
COc1cc2c(cc1OC)CC[N+](CCC[N+](C)(C)C)=C2,108%,111%,89%,115%,113%,91.7%,97%,98%,100%,91.7%
Cc1ccccc1NC(=O)c1sc2nc3c(cc2c1N)CCCC3,25.2%,17.6%,53.9%,52.5%,14.2%,49.6%,16.4%,8.72% (active),40.7%,27%
CC1=C([Se]CC(OC(=O)[C@@H](CO)NC(=O)OC(C)(C)C)C(=O)NCCCCCC(=O)OCc2ccccc2)C(=O)c2ccccc2C1=O (stereo not given in full),-54.6% (active),-4.48% (active),-68.1% (active),-54.4% (active),-99.4% (active),-2.71% (active),-38.4% (active),-92.6% (active),-94% (active),-95% (active)
COc1cc2c(c(OC)c1OC)CCC(c1cccc(NC(=O)c3cccc(Cl)c3)c1)O2 (stereo not given),102%,72%,86.6%,88%,96%,90.6%,74.4%,103%,94.2%,86.6%
CCOC(=O)c1c(C)nc2c(c1N)C(=O)C(=O)N2CCc1ccc(OC)c(OC)c1,89.7%,25.6%,79.1%,80.4%,83.8%,78.7%,63.3%,70%,46.8%,70.6%
CC(C)(C)n1cc(-c2ccnc(NCCNS(=O)(=O)c3ccc(C(F)(F)F)cc3)c2)c(-c2ccccc2)n1,99.2%,44.3%,109%,92.1%,87.8%,95.3%,83.7%,82.2%,104%,88.8%
